Structures can show the parent of a compound that is named as a salt. ± gives the standard deviation of the averaged measurements.
Tests used:
[1] = test system: Saccharomyces cerevisiae BY4741 SeMeCo community; experiment: mean cell size (pixel area) (pixels); higher = larger cells; conditions: 10 µM; 24 h; SM minimal medium
Summary of the method: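 Mean cell pixel area per well was measured in a four-plasmid fluorescent community of Saccharomyces cerevisiae BY4741, where every plasmid complements one auxotrophy and carries a fluorescent marker. Cells from an overnight preculture at OD600 = 1.0 were diluted to OD600 = 0.3 and dispensed at 70 µl into 384-well plates acoustically predosed with drug to a final 10 µM in SM medium. Incubation lasted 24 h, followed by paraformaldehyde fixation, automated confocal imaging and analysis in Harmony. Reported figures are averaged over 3 replicates. Same SeMeCo high-content imaging drug screen: Selleck FDA-approved drugs at 10 µM, 24 h in SM medium, 384-well plates, 3 replicates.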

[2] = test system: Saccharomyces cerevisiae BY4741 SeMeCo community; experiment: z-score of prototroph abundance vs DMSO median; higher = larger share of this subpopulation than in DMSO controls; conditions: 10 µM; 24 h; SM minimal medium; subpopulation (auxotrophy): Prototroph
Summary of the method: (§1)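 Automated confocal microscopy of paraformaldehyde-fixed cells was used to follow a Saccharomyces cerevisiae BY4741 community carrying four plasmids, each restoring one auxotrophy and encoding a distinct fluorescent protein. The community was pre-grown overnight to OD600 1.0, diluted to 0.3, and added at 70 µl to 384-well plates acoustically predosed with library drugs (10 µM final) for 24 h of growth in minimal SM medium. Single-auxotroph fluorescent strains set thresholds and autofluorescence correction, and each subpopulation's abundance was scored as a z-score against the vehicle-well median.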

[3] = test system: Saccharomyces cerevisiae BY4741 SeMeCo community; experiment: z-score of subpopulation abundance vs DMSO median, subpopulation auxotrophic for M; higher = larger share of this subpopulation than in DMSO controls; conditions: 10 µM; 24 h; SM minimal medium; subpopulation (auxotrophy): M
Summary of the method: as §1

[4] = test system: Saccharomyces cerevisiae BY4741 SeMeCo community; experiment: z-score of subpopulation abundance vs DMSO median, subpopulation auxotrophic for L; higher = larger share of this subpopulation than in DMSO controls; conditions: 10 µM; 24 h; SM minimal medium; subpopulation (auxotrophy): L
Summary of the method: as §1

[5] = test system: Saccharomyces cerevisiae BY4741 SeMeCo community; experiment: z-score of subpopulation abundance vs DMSO median, subpopulation auxotrophic for U; higher = larger share of this subpopulation than in DMSO controls; conditions: 10 µM; 24 h; SM minimal medium; subpopulation (auxotrophy): U
Summary of the method: as §1

[6] = test system: Saccharomyces cerevisiae BY4741 SeMeCo community; experiment: z-score of subpopulation abundance vs DMSO median, subpopulation auxotrophic for H; higher = larger share of this subpopulation than in DMSO controls; conditions: 10 µM; 24 h; SM minimal medium; subpopulation (auxotrophy): H
Summary of the method: as §1

[7] = test system: Saccharomyces cerevisiae BY4741 SeMeCo community; experiment: z-score of subpopulation abundance vs DMSO median, subpopulation auxotrophic for LU; higher = larger share of this subpopulation than in DMSO controls; conditions: 10 µM; 24 h; SM minimal medium; subpopulation (auxotrophy): LU
Summary of the method: as §1

[8] = test system: Saccharomyces cerevisiae BY4741 SeMeCo community; experiment: z-score of subpopulation abundance vs DMSO median, subpopulation auxotrophic for LM; higher = larger share of this subpopulation than in DMSO controls; conditions: 10 µM; 24 h; SM minimal medium; subpopulation (auxotrophy): LM
Summary of the method: as §1

[9] = test system: Saccharomyces cerevisiae BY4741 SeMeCo community; experiment: z-score of subpopulation abundance vs DMSO median, subpopulation auxotrophic for HM; higher = larger share of this subpopulation than in DMSO controls; conditions: 10 µM; 24 h; SM minimal medium; subpopulation (auxotrophy): HM
Summary of the method: as §1

[10] = test system: Saccharomyces cerevisiae BY4741 SeMeCo community; experiment: z-score of subpopulation abundance vs DMSO median, subpopulation auxotrophic for HU; higher = larger share of this subpopulation than in DMSO controls; conditions: 10 µM; 24 h; SM minimal medium; subpopulation (auxotrophy): HU
Summary of the method: as §1

[11] = test system: Saccharomyces cerevisiae BY4741 SeMeCo community; experiment: z-score of subpopulation abundance vs DMSO median, subpopulation auxotrophic for UM; higher = larger share of this subpopulation than in DMSO controls; conditions: 10 µM; 24 h; SM minimal medium; subpopulation (auxotrophy): UM
Summary of the method: as §1

[12] = test system: Saccharomyces cerevisiae BY4741 SeMeCo community; experiment: z-score of subpopulation abundance vs DMSO median, subpopulation auxotrophic for HL; higher = larger share of this subpopulation than in DMSO controls; conditions: 10 µM; 24 h; SM minimal medium; subpopulation (auxotrophy): HL
Summary of the method: as §1

[13] = test system: Saccharomyces cerevisiae BY4741 SeMeCo community; experiment: z-score of subpopulation abundance vs DMSO median, subpopulation auxotrophic for HLU; higher = larger share of this subpopulation than in DMSO controls; conditions: 10 µM; 24 h; SM minimal medium; subpopulation (auxotrophy): HLU
Summary of the method: as §1

[14] = test system: Saccharomyces cerevisiae BY4741 SeMeCo community; experiment: z-score of subpopulation abundance vs DMSO median, subpopulation auxotrophic for HLM; higher = larger share of this subpopulation than in DMSO controls; conditions: 10 µM; 24 h; SM minimal medium; subpopulation (auxotrophy): HLM
Summary of the method: as §1

[15] = test system: Saccharomyces cerevisiae BY4741 SeMeCo community; experiment: z-score of subpopulation abundance vs DMSO median, subpopulation auxotrophic for HUM; higher = larger share of this subpopulation than in DMSO controls; conditions: 10 µM; 24 h; SM minimal medium; subpopulation (auxotrophy): HUM
Summary of the method: as §1

[16] = test system: Saccharomyces cerevisiae BY4741 SeMeCo community; experiment: z-score of subpopulation abundance vs DMSO median, subpopulation auxotrophic for LUM; higher = larger share of this subpopulation than in DMSO controls; conditions: 10 µM; 24 h; SM minimal medium; subpopulation (auxotrophy): LUM
Summary of the method: as §1

[17] = test system: Saccharomyces cerevisiae BY4741 SeMeCo community; experiment: z-score of subpopulation abundance vs DMSO median, subpopulation auxotrophic for HLUM; higher = larger share of this subpopulation than in DMSO controls; conditions: 10 µM; 24 h; SM minimal medium; subpopulation (auxotrophy): HLUM
Summary of the method: as §1

| Compound | mean cell size [1] | z-score of prototroph abundance [2] | z-score of subpopulation abundance [3] | z-score of subpopulation abundance [4] | z-score of subpopulation abundance [5] | z-score of subpopulation abundance [6] | z-score of subpopulation abundance [7] | z-score of subpopulation abundance [8] | z-score of subpopulation abundance [9] | z-score of subpopulation abundance [10] | z-score of subpopulation abundance [11] | z-score of subpopulation abundance [12] | z-score of subpopulation abundance [13] | z-score of subpopulation abundance [14] | z-score of subpopulation abundance [15] | z-score of subpopulation abundance [16] | z-score of subpopulation abundance [17] |
| --- | --- | --- | --- | --- | --- | --- | --- | --- | --- | --- | --- | --- | --- | --- | --- | --- | --- |
| CCn1cc(C(=O)O)c(=O)c2ccc(C)nc21 [Nalidixic acid] | 11.87 ± 0.1 | 1.23 | -1.04 | 1.23 | -0.51 | -0.95 | -0.49 | 0.23 | -1.62 | -0.52 | -1.42 | -0.13 | -0.15 | -0.21 | -1.86 | -0.71 | -0.59 |
| Cc1ccc(Cl)c(Nc2ccccc2C(=O)O)c1Cl [Meclofenamate Sodium] | 12.7 ± 0.19 | 1.11 | 0.25 | -0.25 | -0.1 | -0.35 | -0.57 | -0.57 | -0.47 | -0.21 | -0.07 | -0.49 | -0.7 | -0.85 | -0.63 | -0.74 | -0.31 |
| CN(C)CCC[C@@]1(c2ccc(F)cc2)OCc2cc(C#N)ccc21 [Escitalopram Oxalate] | 12.4 ± 0.18 | 1.15 | 0.05 | 0.5 | -0.79 | -0.42 | -0.08 | 0.48 | -0.98 | -0.95 | -0.53 | -0.1 | -0.25 | -0.63 | -0.36 | -0.28 | 0.18 |
| CCC[C@@H]1C[C@@H](C(=O)N[C@@H]([C@H]2O[C@H](SC)[C@H](O)[C@@H](O)[C@H]2O)[C@H](C)Cl)N(C)C1 [Clindamycin HCl] | 12.61 ± 0.074 | -0.3 | 0.72 | 0.8 | -0.42 | -0.08 | -0.2 | 0.83 | 0.38 | -0.26 | 0.35 |  | -0.02 | 0.06 | -0.28 | 0.28 | 0.72 |
| O=C(O)c1cc(=O)c2c(OCC(O)COc3cccc4oc(C(=O)O)cc(=O)c34)cccc2o1 [Disodium Cromoglycate] | 12.1 ± 0.22 | 0.23 | -0.6 | -1.19 | 0.66 | -0.75 | -0.38 | -0.12 | -0.13 | 0.68 | -0.22 | -1.3 | -0.29 | -0.04 | -0.62 | -0.55 | -0.81 |
| COc1ccc2c(c1)c(CC(=O)OCC(=O)O)c(C)n2C(=O)c1ccc(Cl)cc1 [Acemetacin] | 12.45 ± 0.094 | -0.16 | 0.01 | -1.06 | -0.02 | 0.66 | 0.16 | -0.54 | 0.71 | 0.77 | 0.2 |  | -0.64 | -0.3 | 0.69 | -0.15 | -0.61 |
| CC(=O)N[C@H]1[C@H]([C@H](O)[C@H](O)CO)OC(C(=O)O)=C[C@@H]1NC(=N)N [Zanamivir] | 11.9 ± 0.17 | -0.31 | 0.82 | 1.27 | -1.03 | 0.63 | -0.15 | 1.52 | 0.87 | -0.41 | -0.2 | 1.66 | 0.56 | 0.19 | 0.23 | 0.82 | 0.38 |
| CN1[C@@H]2CC[C@H]1C[C@@H](OC(=O)c1c[nH]c3ccccc13)C2 [Tropisetron] | 12.15 ± 0.079 | -1.48 | 1.72 | 1.61 | -0.36 | 0.66 | 0.87 | 1.96 | 2.08 | 0.59 | 0.48 | 1.63 | 1.41 | 1.12 | 0.95 | 1.16 | 0.38 |
| C#C[C@]1(O)CC[C@H]2[C@@H]3CCc4cc(O)ccc4[C@H]3CC[C@@]21C [Ethinyl Estradiol] | 12.8 ± 0.2 | 1.23 | 0.05 | -0.55 | -1.01 | 0.36 | -1.41 | -0.77 | 0 | 0.01 | -1.64 |  | -0.36 | -0.72 | -0.88 | -1.48 | -1.02 |
| O=C1[C@H]2CCCC[C@H]2C(=O)N1CCCCN1CCN(c2nsc3ccccc23)CC1 [Perospirone hydrochloride] | 12.5 ± 0.18 | 0.14 | -0.63 | 0.16 | 0.1 | -0.14 | 0.24 | -0.76 | -0.27 | 0.13 | -0.02 |  | 0.2 | 0.02 | -0.23 | 0.12 | -0.08 |
| COc1cc([C@@H]2c3cc4c(cc3[C@@H](O[C@@H]3O[C@@H]5CO[C@@H](C)O[C@H]5[C@H](O)[C@H]3O)[C@H]3COC(=O)[C@H]23)OCO4)cc(OC)c1O [Etoposide] | 12.44 ± 0.11 | -0.82 | 0.21 | 0.2 | 0.39 | 0.15 | 0.39 | 0.96 | 0.36 | 0.37 | 0.47 | 0.84 | 0.56 | 0.66 | 0.64 | 0.64 | 1.05 |
| CC1=C(CC(=O)O)c2cc(F)ccc2/C1=C\c1ccc([S+](C)[O-])cc1 (stereo unspecified) [Sulindac] | 12.4 ± 0.21 | 0.27 | 0.53 | 1.59 | -1.92 | 0.69 | -0.59 | 1.7 | 0.57 | -0.74 | -1.2 |  | -0.15 | -0.2 | -0.07 | 0.36 | -0.02 |
| COCCCOc1ccnc(C[S+]([O-])c2nc3ccccc3[nH]2)c1C (stereo unspecified) [Rebeprazole sodium] | 12.5 ± 0.13 | -0.38 | 0.58 | -0.68 | 0.15 | -0.76 | -0.77 | 0.03 | 0.23 | -0.49 | 0.75 | -0.55 | 1.09 | -0.22 | 0.36 | 0.11 | 0.04 |

— the supplement of paper PMC8975748
